# Positions count from the first letter of the chain named.
# Assays:
# Assay in all cases: PBM; 200 nM protein, PBS
# Conditions in all cases: dsDNA, one strand shown
# MSX2 [1] = biological target: MSX2 (Homo sapiens, UniProt P35548 130-214, R199I)
# MSX2 [2] = biological target: MSX2 (Homo sapiens, UniProt P35548 130-214)
# PROP1 [3] = biological target: PROP1 (Homo sapiens, UniProt O75360 56-141)
# PROP1 [4] = biological target: PROP1 (Homo sapiens, UniProt O75360 56-141, R99H)
# PROP1 [5] = biological target: PROP1 (Homo sapiens, UniProt O75360 56-141, F88S)
# MSX2 [6] = biological target: MSX2 (Homo sapiens, UniProt P35548 130-214, F161Y)
# VAX1 [7] = biological target: VAX1 (Homo sapiens, UniProt Q5SQQ9 86-172)
# VAX1 [8] = biological target: VAX1 (Homo sapiens, UniProt Q5SQQ9 86-172, T142I)
# VAX1 [9] = biological target: VAX1 (Homo sapiens, UniProt Q5SQQ9 86-172, K157R)
# HOXA2 = HOXA2 (Homo sapiens, UniProt O43364 129-215, R185K)
# HOXD13 [10] = biological target: HOXD13 (Homo sapiens, UniProt P35453 263-343, T313R)
# HOXD13 [11] = biological target: HOXD13 (Homo sapiens, UniProt P35453 263-343)
# HOXD13 [12] = biological target: HOXD13 (Homo sapiens, UniProt P35453 263-343, T313A)
# NKX2-6 [13] = biological target: T1, NKX2-6 (Homo sapiens, UniProt A6NCS4 118-204)
# T1 sequence: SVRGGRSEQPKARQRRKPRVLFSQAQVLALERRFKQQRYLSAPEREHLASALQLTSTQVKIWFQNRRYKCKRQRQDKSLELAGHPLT
# NKX2-6 [14] = biological target: T2, NKX2-6 (Homo sapiens, UniProt A6NCS4 118-204, F151L)
# T2 sequence: T1 sequence with F34L
# Sequence of MSX2 (Homo sapiens, UniProt P35548 130-214, R199I) (P35548 130-214 R199I): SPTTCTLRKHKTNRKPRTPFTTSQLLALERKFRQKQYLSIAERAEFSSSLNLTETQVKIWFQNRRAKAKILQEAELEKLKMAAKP
# Sequence of MSX2 (Homo sapiens, UniProt P35548 130-214) (P35548 130-214): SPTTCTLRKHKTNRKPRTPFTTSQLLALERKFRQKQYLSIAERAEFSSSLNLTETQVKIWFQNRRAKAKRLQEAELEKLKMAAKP
# Sequence of MSX2 (Homo sapiens, UniProt P35548 130-214, F161Y) (P35548 130-214 F161Y): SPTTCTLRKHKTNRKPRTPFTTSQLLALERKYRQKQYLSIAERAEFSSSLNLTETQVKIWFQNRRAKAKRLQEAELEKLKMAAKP
# Sequence of VAX1 (Homo sapiens, UniProt Q5SQQ9 86-172, K157R) (Q5SQQ9 86-172 K157R): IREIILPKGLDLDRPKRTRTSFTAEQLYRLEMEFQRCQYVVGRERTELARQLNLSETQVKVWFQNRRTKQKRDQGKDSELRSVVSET
# Sequence of VAX1 (Homo sapiens, UniProt Q5SQQ9 86-172) (Q5SQQ9 86-172): as the sequence (Q5SQQ9 86-172 K157R) above, with R72K counted along it
# Sequence of VAX1 (Homo sapiens, UniProt Q5SQQ9 86-172, T142I) (Q5SQQ9 86-172 T142I): as the sequence (Q5SQQ9 86-172 K157R) above, with T57I, R72K counted along it
# Sequence of HOXA2 (O43364 129-215 R185K): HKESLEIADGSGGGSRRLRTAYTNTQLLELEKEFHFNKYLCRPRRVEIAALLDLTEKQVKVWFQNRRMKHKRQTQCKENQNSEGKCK
# Sequence of PROP1 (Homo sapiens, UniProt O75360 56-141) (O75360 56-141): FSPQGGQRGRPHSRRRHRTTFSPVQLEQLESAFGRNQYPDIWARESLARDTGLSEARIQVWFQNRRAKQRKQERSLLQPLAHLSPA
# Sequence of HOXD13 (Homo sapiens, UniProt P35453 263-343, T313R) (P35453 263-343 T313R): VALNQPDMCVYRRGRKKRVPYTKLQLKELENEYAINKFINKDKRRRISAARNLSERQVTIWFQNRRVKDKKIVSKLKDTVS
# Sequence of HOXD13 (Homo sapiens, UniProt P35453 263-343, T313A) (P35453 263-343 T313A): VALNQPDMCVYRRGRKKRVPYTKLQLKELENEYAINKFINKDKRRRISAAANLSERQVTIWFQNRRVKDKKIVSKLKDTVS
# Sequence of PROP1 (Homo sapiens, UniProt O75360 56-141, R99H) (O75360 56-141 R99H): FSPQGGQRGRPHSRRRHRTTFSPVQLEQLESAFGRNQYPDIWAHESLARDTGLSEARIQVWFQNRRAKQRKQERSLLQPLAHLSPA
# Sequence of PROP1 (Homo sapiens, UniProt O75360 56-141, F88S) (O75360 56-141 F88S): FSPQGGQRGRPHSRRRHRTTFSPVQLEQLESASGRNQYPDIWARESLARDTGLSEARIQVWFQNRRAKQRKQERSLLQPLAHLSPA
# Sequence of HOXD13 (Homo sapiens, UniProt P35453 263-343) (P35453 263-343): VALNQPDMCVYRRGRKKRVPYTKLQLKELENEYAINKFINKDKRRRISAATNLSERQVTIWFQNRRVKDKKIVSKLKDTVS
sequence,measurement,setting,value
CCTGTGCC,binding signal,MSX2 [1],"9.49 upbm affinity estimate (log intensity, higher = more binding, comparable within an allelic series)"
same,binding signal,MSX2 [2],"9.41 upbm affinity estimate (log intensity, higher = more binding, comparable within an allelic series)"
same,binding signal,PROP1 [3],"6.6 upbm affinity estimate (log intensity, higher = more binding, comparable within an allelic series)"
same,binding signal,PROP1 [4],"6.69 upbm affinity estimate (log intensity, higher = more binding, comparable within an allelic series)"
same,binding signal,PROP1 [5],"6.62 upbm affinity estimate (log intensity, higher = more binding, comparable within an allelic series)"
same,binding signal,MSX2 [6],"9.42 upbm affinity estimate (log intensity, higher = more binding, comparable within an allelic series)"
GGACGGGA,binding signal,MSX2 [1],"9.67 upbm affinity estimate (log intensity, higher = more binding, comparable within an allelic series)"
same,binding signal,MSX2 [2],"9.5 upbm affinity estimate (log intensity, higher = more binding, comparable within an allelic series)"
same,binding signal,MSX2 [6],"9.6 upbm affinity estimate (log intensity, higher = more binding, comparable within an allelic series)"
CGACAATA,binding signal,MSX2 [1],"10.5 upbm affinity estimate (log intensity, higher = more binding, comparable within an allelic series)"
same,binding signal,MSX2 [2],"11 upbm affinity estimate (log intensity, higher = more binding, comparable within an allelic series)"
same,binding signal,MSX2 [6],"10.9 upbm affinity estimate (log intensity, higher = more binding, comparable within an allelic series)"
GAAGCAGC,binding signal,MSX2 [1],"9.64 upbm affinity estimate (log intensity, higher = more binding, comparable within an allelic series)"
same,binding signal,MSX2 [2],"9.57 upbm affinity estimate (log intensity, higher = more binding, comparable within an allelic series)"
same,binding signal,VAX1 [7],"7.06 upbm affinity estimate (log intensity, higher = more binding, comparable within an allelic series)"
same,binding signal,MSX2 [6],"9.57 upbm affinity estimate (log intensity, higher = more binding, comparable within an allelic series)"
same,binding signal,VAX1 [8],"7.19 upbm affinity estimate (log intensity, higher = more binding, comparable within an allelic series)"
same,binding signal,VAX1 [9],"6.96 upbm affinity estimate (log intensity, higher = more binding, comparable within an allelic series)"
AGGCGTGA,binding signal,MSX2 [1],"9.57 upbm affinity estimate (log intensity, higher = more binding, comparable within an allelic series)"
same,binding signal,MSX2 [2],"9.37 upbm affinity estimate (log intensity, higher = more binding, comparable within an allelic series)"
same,binding signal,MSX2 [6],"9.36 upbm affinity estimate (log intensity, higher = more binding, comparable within an allelic series)"
GAGGAAGC,binding signal,MSX2 [1],"9.59 upbm affinity estimate (log intensity, higher = more binding, comparable within an allelic series)"
same,binding signal,MSX2 [2],"9.52 upbm affinity estimate (log intensity, higher = more binding, comparable within an allelic series)"
same,binding signal,MSX2 [6],"9.52 upbm affinity estimate (log intensity, higher = more binding, comparable within an allelic series)"
CCAATCAA,binding signal,MSX2 [1],"11 upbm affinity estimate (log intensity, higher = more binding, comparable within an allelic series)"
CATTTTGA,binding signal,MSX2 [1],"10.3 upbm affinity estimate (log intensity, higher = more binding, comparable within an allelic series)"
same,binding signal,MSX2 [2],"10.6 upbm affinity estimate (log intensity, higher = more binding, comparable within an allelic series)"
same,binding signal,MSX2 [6],"10.5 upbm affinity estimate (log intensity, higher = more binding, comparable within an allelic series)"
GTAATCAA,binding signal,MSX2 [1],"11.1 upbm affinity estimate (log intensity, higher = more binding, comparable within an allelic series)"
same,binding signal,HOXA2,"13.1 upbm affinity estimate (log intensity, higher = more binding, comparable within an allelic series)"
ATGATTAC,binding signal,MSX2 [1],"10.9 upbm affinity estimate (log intensity, higher = more binding, comparable within an allelic series)"
GGTAATCA,binding signal,MSX2 [1],"11 upbm affinity estimate (log intensity, higher = more binding, comparable within an allelic series)"
same,binding signal,HOXA2,"13.3 upbm affinity estimate (log intensity, higher = more binding, comparable within an allelic series)"
ATTAACAC,binding signal,MSX2 [1],"11.3 upbm affinity estimate (log intensity, higher = more binding, comparable within an allelic series)"
same,binding signal,MSX2 [2],"12.1 upbm affinity estimate (log intensity, higher = more binding, comparable within an allelic series)"
same,binding signal,MSX2 [6],"11.8 upbm affinity estimate (log intensity, higher = more binding, comparable within an allelic series)"
AGCGGGGC,binding signal,MSX2 [1],"9.48 upbm affinity estimate (log intensity, higher = more binding, comparable within an allelic series)"
same,binding signal,HOXD13 [10],"9.49 upbm affinity estimate (log intensity, higher = more binding, comparable within an allelic series)"
same,binding signal,HOXD13 [11],"9.31 upbm affinity estimate (log intensity, higher = more binding, comparable within an allelic series)"
same,binding signal,MSX2 [2],"9.55 upbm affinity estimate (log intensity, higher = more binding, comparable within an allelic series)"
same,binding signal,HOXD13 [12],"9.49 upbm affinity estimate (log intensity, higher = more binding, comparable within an allelic series)"
same,binding signal,MSX2 [6],"9.55 upbm affinity estimate (log intensity, higher = more binding, comparable within an allelic series)"
CCCCTACG,binding signal,MSX2 [1],"9.54 upbm affinity estimate (log intensity, higher = more binding, comparable within an allelic series)"
same,binding signal,MSX2 [2],"9.48 upbm affinity estimate (log intensity, higher = more binding, comparable within an allelic series)"
same,binding signal,MSX2 [6],"9.63 upbm affinity estimate (log intensity, higher = more binding, comparable within an allelic series)"
AATTACTG,binding signal,MSX2 [1],"12.1 upbm affinity estimate (log intensity, higher = more binding, comparable within an allelic series)"
same,binding signal,MSX2 [2],"13.3 upbm affinity estimate (log intensity, higher = more binding, comparable within an allelic series)"
same,binding signal,MSX2 [6],"12.9 upbm affinity estimate (log intensity, higher = more binding, comparable within an allelic series)"
GGCCAGCA,binding signal,MSX2 [1],"9.48 upbm affinity estimate (log intensity, higher = more binding, comparable within an allelic series)"
same,binding signal,NKX2-6 [13],"9.51 upbm affinity estimate (log intensity, higher = more binding, comparable within an allelic series)"
same,binding signal,MSX2 [2],"9.54 upbm affinity estimate (log intensity, higher = more binding, comparable within an allelic series)"
same,binding signal,VAX1 [7],"7.05 upbm affinity estimate (log intensity, higher = more binding, comparable within an allelic series)"
same,binding signal,NKX2-6 [14],"9.32 upbm affinity estimate (log intensity, higher = more binding, comparable within an allelic series)"
same,binding signal,MSX2 [6],"9.57 upbm affinity estimate (log intensity, higher = more binding, comparable within an allelic series)"
same,binding signal,VAX1 [8],"7.11 upbm affinity estimate (log intensity, higher = more binding, comparable within an allelic series)"
same,binding signal,VAX1 [9],"7.17 upbm affinity estimate (log intensity, higher = more binding, comparable within an allelic series)"

# — PMC11006913
